# Tests used:
# Test in all cases: PBM binding z-score (relative to random genomic background probes); higher = stronger binding; sequences stand for … in GC…GCGATTGACAGCGTAGAATGAAGG
# [1] = system: FXR:RXRa (NR concentration 270 nM, RXRa partner concentration 90 nM)
# Method in brief: (§1)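 Random background probes are the reference for binding z-scores. These scores derive from regression-normalized fluorescence on custom Agilent 4×180K protein-binding microarrays incubated 1 h with ligand-free nuclear receptor dimers. Binding was detected with antibodies against each partner (one per run).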
# [2] = system: LXRa:RXRa (NR concentration 270 nM, RXRa partner concentration 90 nM)
# Method in brief: as §1
# [3] = system: LXRa homodimer (NR concentration 270 nM)
# Method in brief: as §1
# [4] = system: LXRb:RXRa (NR concentration 270 nM, RXRa partner concentration 90 nM)
# Method in brief: as §1
# [5] = system: LXRb homodimer (NR concentration 270 nM)
# Method in brief: as §1
# [6] = system: PPARa:RXRa (NR concentration 270 nM, RXRa partner concentration 90 nM)
# Method in brief: as §1
# [7] = system: PPARg:RXRa (NR concentration 180 nM, RXRa partner concentration 90 nM)
# Method in brief: as §1
# [8] = system: PPARg:RXRa 270nM:90nM, anti-RXR (NR concentration 270 nM, RXRa partner concentration 90 nM)
# Method in brief: as §1
# [9] = system: PPARg:RXRa 30nM:10nM, anti-RXR (NR concentration 30 nM, RXRa partner concentration 10 nM)
# Method in brief: as §1
# [10] = system: PPARg:RXRa 90nM:30nM, anti-RXR (NR concentration 90 nM, RXRa partner concentration 30 nM)
# Method in brief: as §1
Sequence,PBM binding z-score [1],PBM binding z-score [2],PBM binding z-score [3],PBM binding z-score [4],PBM binding z-score [5],PBM binding z-score [6],PBM binding z-score [7],PBM binding z-score [8],PBM binding z-score [9],PBM binding z-score [10]
TAGCCTAGGTCAGATCGGGCCAGTATGCGCTATA,2.71,1.19,-0.503,0.727,-0.424,1.73,0.328,0.593,-0.423,0.0994
TCTAGTTGGTAACGGAGGTCACACACGACGGGTA,2.77,3.39,3.31,3.27,0.826,3.7,2.37,3.33,3.38,3.55
TCTCGGAGGACACGACGGTCAGAGCTTTCCAGAG,0.205,0.0184,-0.415,-0.277,-1.16,0.197,-0.0353,0.515,1.6,1.3
TCAGACAGGTGAAGATAACTCAGGTACGCAGTCG,0.856,0.897,0.162,1.04,-0.112,1.39,1.09,2.31,3.92,2.92
TCATATAGGTAAAGGTGTAAGTCGAACGATATGA,0.564,0.266,-0.224,0.356,-0.187,1.81,3.01,3.83,4.04,4.1
TCTTGTAGATCGACAGGAGGTTAAGAAAGATCGA,-0.239,0.869,-0.338,0.656,-0.423,0.999,-0.276,1.14,2.24,1.55
TAGCCTAGGTCATGCGGTCCAGTATAGTGTCGGC,4.09,2.83,0.301,1.8,-0.379,3.51,2.34,2.32,0.235,1.3
CGTCCAAGGTCAATGCTAGTTCAGTGAAAGCATT,7.07,4.94,1.4,3.86,0.707,4.84,3.72,4.27,1.01,2.95
CGAACTACGTCAAGGACAGTGAATCTCCGCACGC,-0.000991,-0.458,0.0307,-0.729,-0.268,-0.387,0.65,-0.549,-0.403,-0.799
GGAACGAGGGCAGTCGAGTTGATAGCATGGCGAT,0.203,-0.214,-0.72,-0.752,-1.02,0.405,0.453,-0.213,-0.485,-0.457
CCTAGCAGGCCAGAGTCACTCAAGCATTTCGCTT,-0.525,-0.329,-0.444,-0.519,-1.47,-0.299,-0.117,-0.25,-0.904,-0.753
ATATGTAGGTTATCGGGTCATTCGGTTTGCGCAT,3.2,3.11,1.78,2.85,1.02,4.68,6.96,5.9,3.48,6.13
CAAACTAGGTCAAGCTCAAAGTCGGTTTGTGCCA,4.15,2.87,0.38,1.86,0.134,4.98,7.79,7.36,4.77,7.27
CCTATTAGTTGACCATAAGGGTAACCGAAGCTCG,0.709,0.386,0.682,0.604,0.958,0.678,0.317,0.671,0.348,0.358
ACTCGGAGGACAAAGGCCAGAGCTACGCCAGTGA,-0.254,-0.622,-0.482,-1.08,-0.835,0.196,1.47,2.38,0.441,1.97
GCAGACAGGTGAAACGCAGGTAATTCAGGGTGGC,-0.0187,-0.113,-0.552,-0.337,-1.33,0.845,0.419,-0.127,-0.526,-0.551
CCTTACGGGTCAAGGATATAGCACGGGTGGTACG,4.77,2.96,0.0404,2.45,-0.392,4.52,3.82,3.92,1.14,2.66
CGAACGAGGGCATGTGTTGATAGCAAATGCCGAT,0.387,0.273,-0.286,0.11,-0.807,1.05,1.15,1.14,0.0411,0.632
TCTTGTAGATCAGCAGGTTAGGAAAGCTGGCCAA,-0.1,0.244,-0.295,-0.112,-0.394,0.532,-0.423,1.47,2.53,2.15
AGAACGAGGGAACGCTGAGTTGATAGCAGAGTAG,-0.288,-0.46,-0.611,-0.674,-0.803,-0.499,0.464,-0.265,-0.0206,-0.332
GATACAGGGTCAAGGCTAGAGTACGCGTATTGAT,6.01,4.13,0.107,3.78,0.158,5.61,5.73,5.61,2.19,4.21
CGAACGTGGGCATGAGTTGATAGCAAATGCCGAT,-0.892,-0.876,-1.04,-0.998,-1.27,-1.82,0.51,-0.55,-0.697,-0.428
CCTAGTTGGTCAAGTTCACACACGCTATAGGTAC,1.66,2.31,1.74,2.18,0.695,2.19,1.3,1.5,0.803,1.16
TAGCCTACGTCATTCAGGGGCCAGTATAGAAAGC,-0.632,-0.447,-0.497,0.157,-0.0304,-0.0175,0.374,-0.279,-0.505,-0.468
